MCF10A rereplic: DNA re-replication induction in MCF 10a cells | hit rate 2.9% among 350,000 | AID 624296 | MCF 10A DNA re-replication, Hoechst nuclear intensity, 48 h | Potency, µM (series often up to 46.1 µM), for inactives: at the top dose activity, positive = re-replication, most hits filed as activators; note: potency is the fitted concentration of half-maximal effect; % of control where 0% means no effect; nearly all actives have a fitted effect of over 50% in size
VP16 counter: inhibits Gal4-VP16 luciferase reporter, ROR gamma counter-screen; Drosophila S2 Gal4-VP16 UAS-luciferase, luminescence, 20 h; Potency, µM (doses to about 53.6 µM), without a hit: top-dose activity, negative = inhibition, actives largely listed as inhibitors; hit rate 3.5% among 310,000;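 note: Gal4-VP16 expression switched on by copper sulfate through the metallothionein promoter; potency is the fitted concentration of half-maximal effect; % is set by controls: 0 for no effect and ±100 for the full control effect; nearly all actives have a fitted effect of over 50% in size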
IL-1B inflam inh: blocks inflammasome-driven IL-1 beta release | activity change, % at 57.5 µM | hit rate 4.7% among 360,000 | THP-1 LPS/ATP IL-1B secretion, AlphaLISA, 16 h; hits give low values; in the data active = activity change below about -50%; inconclusive = mostly about -30% to -49%; note: % is set by controls: 0 for no effect and ±100 for the full control effect
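Secreted IL-1B measured by AlphaLISA bead assay after 16 h compound exposure of THP-1 cells; compounds (final up to 57.5 uM) added 1 h before LPS (250 ng/mL) and ATP (1.25 mM) stimulation; lower signal means less secretion.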
RORgamma inh: inhibitors of mouse ROR gamma transcriptional activity; P51450; Drosophila S2 Gal4-RORgamma UAS-luciferase reporter, 20 h; Potency, µM (top dose mostly 53.6 µM), for inactives: at the top dose activity change, negative = inhibition, most hits filed as inhibitors; hit rate 5.4% among 310,000; AID 2551; note: potency is the fitted concentration of half-maximal effect; % is set by controls: 0 for no effect and ±100 for the full control effect; nearly all actives have a fitted effect of over 60% in size
Target sequence (P51450 whole entry, looked up, the tested form may be a part): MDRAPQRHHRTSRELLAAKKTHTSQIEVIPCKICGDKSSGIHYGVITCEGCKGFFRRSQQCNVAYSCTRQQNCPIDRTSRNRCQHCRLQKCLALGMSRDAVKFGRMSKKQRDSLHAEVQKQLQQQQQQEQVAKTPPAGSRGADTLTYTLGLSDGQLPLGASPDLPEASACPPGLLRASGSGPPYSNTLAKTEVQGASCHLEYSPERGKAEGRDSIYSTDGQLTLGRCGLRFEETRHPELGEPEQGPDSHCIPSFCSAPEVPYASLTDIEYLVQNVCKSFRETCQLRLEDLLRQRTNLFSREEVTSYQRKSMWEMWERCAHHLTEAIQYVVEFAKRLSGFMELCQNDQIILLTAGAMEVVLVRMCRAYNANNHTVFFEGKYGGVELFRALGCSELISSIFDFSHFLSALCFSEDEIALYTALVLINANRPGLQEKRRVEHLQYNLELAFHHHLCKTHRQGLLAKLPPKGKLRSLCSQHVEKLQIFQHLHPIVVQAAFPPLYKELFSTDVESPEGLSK
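ROR gamma transcriptional activity was tracked as Gal4-UAS luciferase output in stably transfected Drosophila Schneider cells, with compound added 1 hr before 700 uM copper sulfate induction and a 20 hr ambient-temperature incubation.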
SW480 rerep: DNA re-replication induction in SW480 cells. SW480 DNA re-replication, Hoechst DNA content imaging, 48 h. Potency, µM (titrated, usually from 46.1 µM), inactives show at the highest dose re-replication activation, usual class: activators. hit rate 1.8% among 340,000. AID 624297; note: potency is the fitted concentration of half-maximal effect; % of control where 0% means no effect; nearly all actives have a fitted effect of over 55% in size
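250 cells/well; 23 nL cpd via pin tool; 48 hr, 37 C, 5% CO2; Hoechst 40 min; imager read of total nuclear intensity, ex 405/em 500-530 nm.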
An asterisk follows results filed as active; [ ] = another dose, or the depositor's remark. Shown are actives, neighbours in structure and some others; about 11% of the full set was active somewhere. Unless noted, calls come from the whole dose curve; as a rule, active = well fitted curve in the direction sought with a large enough effect; inconclusive = small, poorly fitted or top-dose-only effect, or another doubt; inactive = no such curve, though single readings can be large; an effect the other way counts as inactive or inconclusive.

For CCn1c(SCC(N)=O)nc2cc(S(=O)(=O)N3CCOCC3)ccc21 the results were MCF10A rereplic -2%, VP16 counter -15%, IL-1B inflam inh -6, RORgamma inh 1% and SW480 rerep 1%.
Screening CN=C(C[N+](=O)[O-])NCCSCc1ccc(CN(C)C)o1 returned MCF10A rereplic -8%, IL-1B inflam inh -7 and SW480 rerep 13%.
Cc1ccc(-c2cc[n+](Cc3ccccc3)cc2)cc1 was read as MCF10A rereplic 16%, VP16 counter 0%, IL-1B inflam inh -72*, RORgamma inh inconclusive and SW480 rerep -8%.
CCN(CC)c1nc(C)c(C(=S)Nc2cc([N+](=O)[O-])ccc2Cl)s1 was read as MCF10A rereplic 10%, VP16 counter -8%, IL-1B inflam inh -14, RORgamma inh 3.2µM* and SW480 rerep 4%.
Screening Cc1ccc(C2(C)NC(=O)N(CC(=O)NC3CCCCC3)C2=O)cc1 (stereo unspecified) returned MCF10A rereplic 8%, IL-1B inflam inh -18 and SW480 rerep -22%.
`COc1cccc(Nc2ncc3nc(-c4cc(F)cc(F)c4)c(=O)n(CCC#N)c3n2)c1` gave VP16 counter 3% and RORgamma inh 0%.
For COc1ccccc1N1CCN(c2ccnc3cc(Cl)ccc23)CC1 the results were MCF10A rereplic 2.6µM*, VP16 counter 8%, IL-1B inflam inh 40, RORgamma inh 13% and SW480 rerep 8.2µM*.
Screening CCN(CC)CCCNC(=O)CCC(=O)NNc1nc2ccccc2c2nc(C)nn12 returned MCF10A rereplic -3%, VP16 counter inconclusive, IL-1B inflam inh 21, RORgamma inh 18µM* and SW480 rerep -3%.
`COc1ccc(CCc2cc(OC)c(OC)c(OC)c2)cc1` gave MCF10A rereplic 1.8µM*, IL-1B inflam inh 36 and SW480 rerep inconclusive.
Screening CCCS(=O)(=O)NC(=O)C1(C)CCN(C(=O)/C=C/c2ccccc2)C1 (stereo unspecified) returned IL-1B inflam inh 9.
Screening C=CCOC(=O)C1=C(C)NC(SCC(=O)N(CC)CC)=C(C#N)C1c1ccco1 (stereo unspecified) returned MCF10A rereplic inconclusive, IL-1B inflam inh -13, RORgamma inh -3%[0.365 µM] and SW480 rerep -4%.
NC(=S)NNC(=O)c1ccccc1Cl was read as MCF10A rereplic -4%, VP16 counter -10%, IL-1B inflam inh 6, RORgamma inh inconclusive and SW480 rerep 3%.
`O=c1[nH]c(=O)n(-c2ccc(F)cc2)c2c1C(C(F)(F)F)(C(F)(F)F)N=C(c1ccc(F)cc1)N2` gave MCF10A rereplic inconclusive, VP16 counter 16µM*, IL-1B inflam inh inconclusive, RORgamma inh -26% and SW480 rerep inconclusive.
CCN1C(=O)N[C@@H](c2ccccc2)C1=O was read as MCF10A rereplic 2%[20.6 µM], VP16 counter 1%[17 µM], RORgamma inh 6%[2.98 µM] and SW480 rerep -3%[20.6 µM].
CCCCn1c(-c2csc(CCC)c2)n[nH]c1=S was read as MCF10A rereplic -32%, VP16 counter 1%, IL-1B inflam inh 2, RORgamma inh 36% and SW480 rerep -9%.
Screening CC(C)[C@H](NC(=O)OCc1ccccc1)C(=O)OCC(=O)N1CCCCC1 returned MCF10A rereplic -2%, IL-1B inflam inh 12 and SW480 rerep 4%.
`NCC1O[C@H](O[C@@H]2C(O)[C@H](O[C@H]3OC(CO)C(O)C(N)C3O)[C@@H](N)C[C@H]2N)[C@@H](N)CC1O` (stereo partly specified) gave VP16 counter -11% and RORgamma inh -7%.
For Cc1cccc(NC(=O)CSc2nc3ccccc3c(=O)n2C)c1 the results were MCF10A rereplic 8%, VP16 counter inconclusive, IL-1B inflam inh -71*, RORgamma inh inconclusive and SW480 rerep 5%.
Cc1ccc2sc(N(CCCN(C)C)C(=O)c3ccc(S(=O)(=O)N(C)Cc4ccccc4)cc3)nc2c1C was read as MCF10A rereplic inconclusive, IL-1B inflam inh -93* and SW480 rerep inconclusive.
O=C1C=CC(=O)N1c1ccccc1N1C(=O)C=CC1=O was read as MCF10A rereplic inconclusive, IL-1B inflam inh -98* and SW480 rerep 2.3µM*.
CCCCCCCCCC(=O)N/N=C(\C)c1cccnc1 was read as MCF10A rereplic inconclusive, VP16 counter inconclusive, IL-1B inflam inh 2, RORgamma inh inconclusive and SW480 rerep 0%.
Screening Cc1ccc(N2CN(Cc3ccco3)CNC2=S)cc1 returned MCF10A rereplic 3%, VP16 counter inconclusive, IL-1B inflam inh 0, RORgamma inh 11µM* and SW480 rerep 3%.
For COc1ccc(Nc2nc(N)nc(CSC(=S)N3CCCCC3C)n2)cc1 (stereo unspecified) the results were MCF10A rereplic inconclusive, VP16 counter -1%, IL-1B inflam inh -62*, RORgamma inh 13µM* and SW480 rerep inconclusive.
Screening CCOc1ccc(N=C2SC(C(=O)Nc3ccccc3C#N)C(N)=C2C(=O)Nc2ccc(Cl)cc2)cc1 (stereo unspecified) returned MCF10A rereplic inconclusive, VP16 counter -9%, IL-1B inflam inh 0, RORgamma inh inconclusive and SW480 rerep -2%.
`Cc1nnc(N/N=C/c2cccc(OCc3ccc(Cl)c(Cl)c3)c2)n1N` gave MCF10A rereplic inconclusive, VP16 counter inconclusive, IL-1B inflam inh -84*, RORgamma inh inconclusive and SW480 rerep inconclusive.
O=C(COC(=O)Cc1ccccc1)NCc1ccc2c(c1)OCO2 was read as MCF10A rereplic 2%, IL-1B inflam inh -3 and SW480 rerep -2%.
Screening CC(C)(C)NC(=O)C1c2ccccc2OCC(=O)N1Cc1ccco1 (stereo unspecified) returned IL-1B inflam inh 8.
Screening CCOC(=O)c1c(C)[nH]c(C)c1S(=O)(=O)NCc1cc(C)ccc1C returned MCF10A rereplic 5%, VP16 counter -6%, IL-1B inflam inh -21, RORgamma inh 0% and SW480 rerep -10%.
`CCOC(=O)c1c2ccc(OCC(=O)N/N=C/c3ccc(C)cc3)cc2n2ccccc12` gave MCF10A rereplic 2.6µM*, VP16 counter -13%, IL-1B inflam inh 4, RORgamma inh -8% and SW480 rerep inconclusive.
COCCn1c(C(=O)N2CCCC2)cc2c1C[C@H]1CN(C(=O)c3ccccc3)[C@@](Cc3ccc(F)cc3)(C(=O)OC)[C@@H]21 was read as MCF10A rereplic 1%, VP16 counter 1%, IL-1B inflam inh -17, RORgamma inh 43% and SW480 rerep -23%.
Screening Cc1cc2c(nc1C)CCCN2C[C@H](C)O/N=C1/[C@H]2O[C@@H]2[C@@H](O)[C@H]2[C@H]1CCn1c(=O)n(-c3ccccc3)c(=O)n12 returned VP16 counter -5%[10 µM] and RORgamma inh -20%[10 µM].

Source: PubChem BioAssay (National Center for Advancing Translational Sciences (NCATS))
